In PubChem BioAssay (NCATS):
Where “and” joins values, the source holds several entries; their conditions need not be identical. Identical values can stand only once. Results filed as inconclusive are left out. Some compounds were tested as several samples or in several runs, with calls that do not always agree. Calls of active or inactive are those of the source. Calls come from the whole dose curve; as a rule, active = well fitted curve in the direction sought with a large enough effect; inconclusive = small, poorly fitted or top-dose-only effect, or another doubt; inactive = no such curve, though single readings can be large; an effect the other way counts as inactive or inconclusive.

How the values were obtained:
[1] = Viability qHTS for spleen associated tyrosine kinase inhibitor (SYKi) naive MV4-11 cells (AID 1963823); note: nearly all actives have a fitted effect of over 40% in size
Method in brief: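 Viability of MV4-11 AML cells lacking prior SYK inhibitor exposure is scored by CellTiter-Glo luminescence following 72 hr compound incubation at 37 C, 5% CO2, seeded at 500 cells per well.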

[2] = Viability qHTS for spleen associated tyrosine kinase inhibitor (SYKi) drug resistant MV4-11 cells (AID 1963824); note: nearly all actives have a fitted effect of over 35% in size
Method in brief: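 SYK-inhibitor-resistant MV4-11 AML cells were seeded at 500 per well onto compound and cultured 72 hours (37 °C, 5% CO2). CellTiter-Glo was then added, and after 10 min at room temperature, luminescence gave viability.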

[3] = Cellular viability qHTS for adrenocortical cancer (ACC) cell line SW-13 (AID 1963989); conditions: SW-13 ACC cells viability, CellTiter-Glo, 48 h; activity (max response): stronger effect = lower value; note: nearly all actives have a fitted effect of over 65% in size;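 for activity (max response): cells grown in serum-free medium with ITS supplement; % is set by controls: 0 for no effect and ±100 for the full control effect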
Method in brief: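 48 h treatment, SW-13 in ITS/DMEM serum-free; doses up to 46 uM; readout CellTiter-Glo luminescence; curve fit four-parameter logistic.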

[4] = Cellular viability qHTS for adrenocortical cancer (ACC) cell line NCI-H295R (AID 1963990); note: nearly all actives have a fitted effect of over 60% in size
Method in brief: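 Compound titrations (up to 46 uM final) are applied to NCI-H295R cultures for 48 h at 37C. Viable cell number is estimated by CellTiter-Glo signal, normalised to DMSO and doxorubicin controls.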
Potency is the fitted concentration of half-maximal effect.

SMILES	Potency [1]	Potency [2]	activity (max response) [3]	Potency [4]	Potency [3]
COCc1c(-c2ccc(NC(=O)Nc3cc(C(F)(F)F)ccc3F)c(F)c2)c2c(N)ncnn2c1CN1CCOCC1	0.0105 µM (active)	0.0164 µM (active)	-5.64% (inactive)	inactive	–
CCn1c(N)c(C(=O)NC)c(=O)c2ccc(C#CC(C)(O)COC)nc21 (configuration not stated)	4.17 µM (active)	4.11 µM (active)	12.5% (inactive)	–	–
CCNC1(C(N)=O)CCN(c2ncnc3c2nc(-c2ccccc2Cl)n3-c2ccc(Cl)cc2)CC1	7.42 µM (active)	16.6 µM (active)	-4.01% (inactive)	–	–
CC(C(O)c1ccccc1)N(C)CCOC(c1ccccc1)c1ccccc1 (configuration not stated)	9.2 µM (active)	8.2 µM (active)	–	–	20.6 µM (active)
O=S(=O)(O)c1ccc2nc(-c3ccccc3)[nH]c2c1	inactive	inactive	-14% (inactive)	–	–
CCOC(=N)c1nc2ccc3ncnc(Nc4cc(F)c(F)cc4Cl)c3c2s1	7.42 µM (active)	7.42 µM (active)	-16.7% (inactive)	–	–
CNS(=O)(=O)c1ccc2c(c1)/C(=C/c1[nH]c3c(c1CCCN1CCN(C)CC1)CCCC3)C(=O)N2	0.186 µM (active)	0.332 µM (active)	–	–	28.2 µM (active)
CNC1(C)C2CCC(C2)C1(C)C (configuration not stated)	inactive	inactive	-10.9% (inactive)	inactive	–
Cn1c(NC[C@@H](N)Cc2ccccc2)nc(-c2ccncc2)c(-c2ccc3ccccc3c2)c1=O	7.42 µM (active)	6.61 µM (active)	–	31.6 µM (active)	28.2 µM (active)
C[C@@H]1CCN(C(=O)[C@H](CCCN=C(N)N)NS(=O)(=O)c2cccc3c2NC[C@H](C)C3)[C@@H](C(=O)O)C1	inactive	inactive	1.57% (inactive)	–	–
CC(C)OC(=O)c1cc(C(=O)OC(C)C)cc([N+](=O)[O-])c1	27.9 µM (active)	inactive	4.98% (inactive)	–	–
COc1ccc(C2C(=O)c3ccccc3C2=O)cc1	inactive	inactive	8.16% (inactive)	–	–
Cc1ccc(-c2nc(N)nc3c2nnn3Cc2cccc(CO[C@H]3CCOC3)n2)o1	inactive	16.6 µM (active)	-12.5% (inactive)	–	–
NCc1ccc(S(N)(=O)=O)cc1	inactive	inactive	-8.11% (inactive)	inactive	–
CN1C(=O)[C@@H](NC(=O)c2n[nH]c(Cc3ccccc3)n2)COc2ccccc21	inactive	inactive	8.85% (inactive)	inactive	–
C[C@@H]1C[C@H]2[C@@H]3C[C@H](F)C4=CC(=O)C(Cl)=C[C@]4(C)[C@@]3(F)[C@@H](O)C[C@]2(C)[C@@]1(O)C(=O)CO	4.73 µM (active)	11.9 µM (active)	-6.49% (inactive)	–	–
NC(=O)N/N=C/c1ccc([N+](=O)[O-])o1	27.3 µM (active) and inactive	21.7 µM (active)	4.16% (inactive)	8.91 µM (active)	35.5 µM (active)
O=[N+]([O-])c1ccc(O)c2ncccc12	2.99 µM (active) and 4.68 µM (active)	7.5 µM (active) and 4.68 µM (active)	–	411 nM (active) and 2.82 µM (active)	2.91 µM (active) and 10 µM (active)
Oc1cccc(-c2c3nc(c(-c4cccc(O)c4)c4ccc([nH]4)c(-c4cccc(O)c4)c4nc(c(-c5cccc(O)c5)c5ccc2[nH]5)CC4)C=C3)c1	16.8 µM (active)	18.8 µM (active)	–	–	6.51 µM (active)
CC(=O)OCC[N+](C)(C)C	inactive	inactive	10.9% (inactive)	inactive	–
N[C@@H]1CN(c2c(F)cc3c(=O)c(C(=O)O)cn([C@@H]4C[C@@H]4F)c3c2Cl)CC12CC2	inactive	inactive	-10.4% (inactive)	inactive	–
C[C@@H](C(=O)Nc1ccc(Cl)cc1)C1CCC(c2ccnc3ccc(F)cc23)CC1 (some centres not stated)	18.6 µM (active)	14.8 µM (active)	–	25.1 µM (active)	25.1 µM (active)
C[C@@H]1CC(=O)Nc2cccc(-c3ccc4c(c3)c(-c3cnn(C)c3)nn4C)c2N1	2.09 µM (active)	1.32 µM (active)	-3.66% (inactive)	–	–
CCOC(=O)c1ccnc(CNCC(=O)N(CC)CCN(C)C)c1	inactive	inactive	-23.8% (inactive)	–	–
CSc1ccc(C(=O)c2[nH]c(=O)[nH]c2C)cc1	inactive	inactive	15.3% (inactive)	inactive	–
